Source: PubChem BioAssay (Tox21)
“And” between values parts separate entries of the source, which are not always exact repeats. Identical values can stand only once. A structure can be active in one record and inactive in another. The source made the active and inactive calls. Entries that show only a call come without a potency. Unless noted, the call rests on the fitted dose curve; in most records, active means well fitted curve in the direction sought with a large enough effect in the repeat runs; inconclusive means weak or mixed curves; inactive means no such curve, though single readings can be large; an effect the other way counts as inactive or inconclusive.

Tests used:
[1] = qHTS assay to identify small molecule antagonists of the thyroid receptor (TR) signaling pathway - cell viability counter screen (AID 743064); further: nearly all actives have a fitted effect of over 50% in size; further: potency means the concentration at half of the fitted maximal effect
In short: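 Counter screen for cytotoxicity: compound plus T3 (1 nM final) on GH3.TRE-Luc cells, 23.5 h at 37 °C, then fluorescence viability readout with CellTiter-Fluor.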

[2] = qHTS assay to identify small molecule antagonists of the thyroid receptor (TR) signaling pathway (AID 743065); further: nearly all actives have a fitted effect of over 55% in size; further: potency means the concentration at half of the fitted maximal effect
In short: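 Antagonism measured as loss of luciferase signal in GH3 cells stably carrying a TRE-luciferase reporter, co-treated with compound and T3 (1 nM final) for 23.5 h at 37 C. Viability was read in the same well by CellTiter-Fluor.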

[3] = tested on: thyroid hormone receptor (rat, GH3 cells); test: qHTS assay to identify small molecule agonists of the thyroid receptor (TR) signaling pathway (AID 743066; calls by dose curve)
[4] = target: Estrogen receptor (Homo sapiens) (UniProt P03372); test: qHTS assay to identify small molecule antagonists of the estrogen receptor alpha (ER-alpha) signaling pathway (AID 743069; active means well fitted curve in the direction sought with a large enough effect in the signal ratio in the repeat runs, not every such curve was filed as active; inconclusive means weak or mixed curves, or effect the other way; inactive means no such curve, though single readings can be large or run the other way; the % refers to the signal ratio; further: potency means the concentration at half of the fitted maximal effect)
Estrogen receptor (Homo sapiens), sequence (P03372 whole entry, looked up): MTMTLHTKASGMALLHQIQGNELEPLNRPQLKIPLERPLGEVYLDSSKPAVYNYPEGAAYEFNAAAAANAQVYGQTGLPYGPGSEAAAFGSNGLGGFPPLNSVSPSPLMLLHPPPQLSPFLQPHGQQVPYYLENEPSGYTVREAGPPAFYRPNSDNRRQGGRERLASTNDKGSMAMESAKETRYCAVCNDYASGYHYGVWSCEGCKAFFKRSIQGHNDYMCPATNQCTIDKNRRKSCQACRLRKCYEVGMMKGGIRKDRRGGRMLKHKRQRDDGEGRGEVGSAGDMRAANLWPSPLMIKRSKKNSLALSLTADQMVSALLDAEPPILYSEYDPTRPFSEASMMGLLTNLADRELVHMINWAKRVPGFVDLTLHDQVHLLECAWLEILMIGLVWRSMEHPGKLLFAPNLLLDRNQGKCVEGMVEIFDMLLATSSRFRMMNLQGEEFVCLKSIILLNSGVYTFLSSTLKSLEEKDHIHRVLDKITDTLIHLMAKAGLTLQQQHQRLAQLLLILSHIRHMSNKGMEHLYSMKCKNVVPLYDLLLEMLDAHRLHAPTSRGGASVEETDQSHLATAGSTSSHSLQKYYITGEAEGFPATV
In short: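 Antagonist mode: compounds in DMSO were co-added with 17beta-estradiol to ER-alpha-bla HEK293 cells (2% charcoal-stripped serum) and left 18 h at 37C. Reporter inhibition was measured as FRET fluorescence after 2 h LiveBLAzer substrate at room temperature.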

[5] = target: Estrogen receptor (Homo sapiens) (UniProt P03372); test: qHTS assay to identify small molecule agonists of the estrogen receptor alpha (ER-alpha) signaling pathway (AID 743075; calls by dose curve;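 further: HEK293 GripTite cells with ER-alpha and UAS-driven beta-lactamase reporter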; further: potency means the concentration at half of the fitted maximal effect)
[6] = target: Estrogen receptor (Homo sapiens) (UniProt P03372); test: qHTS assay to identify small molecule agonists of the estrogen receptor alpha (ER-alpha) signaling pathway using the BG1 cell line (AID 743079); further: nearly all actives have a fitted effect of over 20% in size; further: potency means the concentration at half of the fitted maximal effect
[7] = qHTS assay to identify small molecule antagonists of the estrogen receptor alpha (ER-alpha) signaling pathway using the BG1 cell line (AID 743080; calls by dose curve;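 further: BG1 cells stimulated with 17beta-estradiol alongside compound; nearly all actives have a fitted effect of over 25% in size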; further: potency means the concentration at half of the fitted maximal effect); details: BG1Luc4E2 ERE-luciferase antagonist mode, luminescence; activity change, negative = inhibition: at 70.3 µM (top of the series)
In short: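 Endogenous full-length ER-alpha in BG1-Luc-4E2 cells drives a stably integrated 4×ERE luciferase gene; compounds were tested against 17beta-estradiol over 21.5 h, with luminescence and multiplexed viability fluorescence recorded.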

Aromatase (Homo sapiens) = Aromatase (Homo sapiens) (UniProt P11511); test: qHTS assay to identify aromatase inhibitors (AID 743083); further: nearly all actives have a fitted effect of over 55% in size; further: potency means the concentration at half of the fitted maximal effect
Aromatase (Homo sapiens), sequence (P11511 whole entry, looked up): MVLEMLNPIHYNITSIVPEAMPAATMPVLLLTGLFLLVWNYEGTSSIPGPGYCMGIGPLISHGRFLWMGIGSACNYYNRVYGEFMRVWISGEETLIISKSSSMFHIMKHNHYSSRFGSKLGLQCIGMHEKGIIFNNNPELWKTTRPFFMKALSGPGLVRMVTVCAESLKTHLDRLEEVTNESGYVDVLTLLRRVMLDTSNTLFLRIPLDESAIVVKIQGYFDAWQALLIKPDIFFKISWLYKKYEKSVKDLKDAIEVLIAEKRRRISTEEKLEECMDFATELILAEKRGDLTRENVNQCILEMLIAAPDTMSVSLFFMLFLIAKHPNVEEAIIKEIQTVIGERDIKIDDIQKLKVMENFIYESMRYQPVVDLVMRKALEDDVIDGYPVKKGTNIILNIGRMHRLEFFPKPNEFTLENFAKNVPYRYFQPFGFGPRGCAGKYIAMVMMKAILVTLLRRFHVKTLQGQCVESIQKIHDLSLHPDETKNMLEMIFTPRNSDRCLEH

[8] = qHTS assay to identify small molecule antagonists of the estrogen receptor alpha (ER-alpha) signaling pathway - cell viability counter screen (AID 743074; calls by dose curve;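 further: HEK293 cells carrying ER-alpha-UAS-bla reporter stimulated with 17beta-estradiol; nearly all actives have a fitted effect of over 45% in size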)
[9] = qHTS assay to identify small molecule antagonists of the estrogen receptor alpha (ER-alpha) signaling pathway using the BG1 cell line - cell viability counter screen (AID 743081);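 further: compound given together with 17beta-estradiol as the ER stimulus; nearly all actives have a fitted effect of over 45% in size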; further: potency means the concentration at half of the fitted maximal effect

Row | Compound | Potency [1] | Potency [2] | Potency [3] | Potency [4] | Potency [5] | Potency [6] | Potency [7] | Potency (Aromatase (Homo sapiens)) | Potency [8] | Potency [9]
1 | Nc1ccc([N+](=O)[O-])cc1O | 36.4 µM (active) | 48.6 µM (active) | inactive | inactive | inactive | inactive | inactive | inactive |  | 
2 | CC(C)C(=O)Nc1ccc([N+](=O)[O-])c(C(F)(F)F)c1 | inactive | 62.9 µM (active) | inactive | inactive and 49 µM [inhibitor] (active) | inactive |  | 29.8 µM (active) and 49.9 µM (active) | inactive and 62.9 µM (active) | inactive | inactive
3 | CCCCCCCC(=O)OCC(COC(=O)CCCCCCC)OC(=O)CCCCCCC | inactive | inactive | inactive | inactive | inactive | inactive | inactive | inactive | inactive | inactive
4 | CCCc1cc(=O)[nH]c(=S)[nH]1 | inactive | inactive | inactive | inactive | inactive | 26.6 µM (active) and inactive | inactive | inactive | inactive | inactive
5 | Cc1ncc([N+](=O)[O-])n1CCO | inactive | inactive | inactive | inactive | inactive | inactive | inactive | inactive | inactive | inactive
6 | CCN(CC)C(=O)c1cccc(C)c1 | inactive | inactive | inactive | inactive | 21.3 µM [inconclusive] (active) and inactive | 2.66 µM (active) and inactive | inactive | inactive | inactive | inactive
7 | COc1ccc(C(Cl)=C(c2ccc(OC)cc2)c2ccc(OC)cc2)cc1 | inactive | 11.9 µM (active) and 6.08 µM (active) and 7.7 µM (active) | inactive | 1.51 µM [inconclusive] (active) and 1.54 µM [inconclusive] (active) and 1.23 µM [inconclusive] (active) | inactive | inactive | 18.8 µM (active) and 12.1 µM (active) and 9.69 µM (active) | 8.59 µM (active) and 12.2 µM (active) | inactive | inactive
8 | O=C1OC2(c3ccccc31)c1cc(Br)c(O)c(Br)c1Oc1c2cc(Br)c(O)c1Br | 6.68 µM (active) and 5.53 µM (active) and 7.91 µM (active) | inactive | inactive |  | inactive | inactive | inactive | inactive | inactive | 11.9 µM (active) and 3.91 µM (active) and 8.88 µM (active)
9 | CN(N=O)C(=O)N[C@@H]1[C@@H](O)[C@H](O)[C@@H](CO)O[C@@H]1O | inactive | inactive | inactive | inactive | inactive | inactive | inactive | inactive | inactive | inactive
10 | CCOC(N)=O | inactive | inactive | inactive | inactive | inactive | inactive | inactive | inactive | inactive | inactive
11 | Nc1c2c(nc3ccccc13)CCCC2 | inactive | inactive | inactive | inactive | inactive | inactive and 24.3 µM (active) |  | inactive | inactive | inactive
12 | NC1CCCCC1 | inactive | inactive | inactive | inactive | inactive | inactive | inactive | inactive | inactive | inactive
13 | NS(=O)(=O)O | inactive | inactive | inactive |  |  |  |  | inactive | inactive | inactive
14 | CCCCC(CC)C(=O)O (stereo not given) | inactive | inactive | inactive |  |  |  |  | inactive | inactive | inactive
15 | CN1[C@@H]2CC(OC(=O)[C@H](CO)c3ccccc3)C[C@H]1[C@@H]1O[C@@H]12 (stereo not given in full) | inactive |  | inactive | inactive | inactive | inactive and 23.7 µM (active) and 48.6 µM (active) | inactive |  | inactive | inactive
16 | CN[C@H]1CC[C@@H](c2ccc(Cl)c(Cl)c2)c2ccccc21 | 9.44 µM (active) | 6.68 µM (active) |  |  | inactive |  |  |  |  | inactive
17 | OC[C@H]1O[C@H](O[C@]2(CCl)O[C@H](CCl)[C@@H](O)[C@@H]2O)[C@H](O)[C@@H](O)[C@H]1Cl | inactive | inactive | inactive |  |  |  |  | inactive | inactive | inactive
